# In all, about 1,300 compounds went through this assay and about 1,000 (77%) were called active. Roughly 7% stayed inconclusive and do not appear here. The call rests on the fitted dose curve; in most records, active means well fitted inhibition curve with a large enough effect; inconclusive means small, poorly fitted or top-dose-only effect; inactive means no such curve, though single readings can be large or run the other way. The set was probably picked from earlier hits. This is one part of the list.
# Test: qHTS of small molecules that selectively kill Giardia lamblia: Hit Validation.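 Further: viability measured as ATP content by luminescence so killing lowers signal; nearly all actives have a fitted effect of over 65% in size.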
# Details: Giardia lamblia trophozoite viability, dose-response; series mostly up to 38.3 µM
# From the text: Giardia lamblia is a human pathogen afflicting impoverished nations, and the most common cause of outbreaks of diarrhea in the United States. Giardia has been classified by the CDC as a category B bioterrorism organism. The favored anti giardiasis drugs in the US are metronidazole or tinidazole, compounds that have undesirable side effects. Moreover, increasing resistance to drug regimes and recurrence are a concern. It is thus clear that alternative drug treatments are needed.
# In a collaboration between the University of Maryland, College Park and the NIH Chemical Genomics Center, a bioluminescence Giardia viability assay based on the trophozoites' ATP content was developed. This assay is suitable for high throughput screening, and miniaturized the assay for compound screening in 1536-well plates. The goal of the project is to screen the Molecular Libraries Small Molecule Repository (MLSMR) for compounds that selectively kill Giardia trophozoites.
# NIH Chemical Genomics Center [NCGC]
# NIH Molecular Libraries Probe Centers Network [MLPCN]
# Assay Submitter (PI): Osnat Herzberg, University of Maryland, College Park, MD.
# 1. Dispense 2 ul/well media
# 2. Dispense 23 nl/well compounds
# 3. Dispense 4 ul/well Giardia trophozoites at a concentration of 100 cells/well
# 4. Incubate 48 hrs at 37 deg C anaerobically
# 5. Dispense 4 ul/well ATPLite 1-Step Luminescence assay kit
# 6. Incubate 15-30 min at room temperature
# 7. Read luminescence signal on ViewLux plate reader
# Potency means the concentration at half of the fitted maximal effect.
row,SMILES,Potency
1,Cc1nn2c3cc(N4CCOCC4)ccc3nc2c2ccccc12,1030 nM (active)
2,CCn1cc(C(=O)NCCC(C)C)c(=O)c2cc(F)c(N3CCN(C(=O)c4ccco4)CC3)cc21,inactive
3,Cc1ccc2nc(NC(=O)C3CCCN(S(=O)(=O)c4cnc[nH]4)C3)sc2c1 (stereo unspecified),inactive
4,CN(C(=O)c1ccc(F)c(S(=O)(=O)N2CCOCC2)c1)C1CCCCC1,inactive
5,Cc1ccc(-c2cc(C(=O)N/N=C/c3ccc([N+](=O)[O-])o3)c3ccccc3n2)o1,1030 nM (active)
6,O=C1CC(c2ccc(F)cc2)CC2=C1C(c1ccc([N+](=O)[O-])o1)Nc1ccccc1N2 (stereo unspecified),163 nM (active)
7,O=C(Nc1ccc2c(c1)OCCO2)c1cc(-c2ccccn2)nc2ccc(Br)cc12,4100 nM (active)
8,COc1cccc2c1C(CO)N1C(C#N)C3CC(C(=O)O)C(C1C2)N3C (stereo unspecified),1160 nM (active)
9,Cc1ccc(S(=O)(=O)N2[C@@H](c3ccccc3)C(C(=O)O)=CC[C@H]2c2cccc(Cl)c2)cc1,103 nM (active)
10,CCOc1cc([N+](=O)[O-])cc(/C=C2/NC(=O)N(Cc3ccccc3F)C2=O)c1O,1630 nM (active)
11,COc1ccc(/C=C/c2ccc3ccccc3n2)cc1OC,4600 nM (active)
12,COc1ccc(Cn2ccnc2SCC(=O)NC2CCCC2)cc1,inactive
13,O=C(CSc1ccsc1[N+](=O)[O-])N1CCN(c2ccccn2)CC1,579 nM (active)
14,N#Cc1c(N2CCN(c3ccc([N+](=O)[O-])cc3)CC2)[n+](=O)c2ccc(Cl)cc2n1[O-],1300 nM (active)
15,C=CCNc1ncnc2sc(SC)nc12,inactive
16,Cc1cccc(-c2nnc(SCc3cc(=O)[nH]c4ccccc34)n2C)c1,inactive
17,Cc1ccc(N=Nc2c(O)ccc3n[nH]nc23)cc1,3650 nM (active)
18,COc1ccc(-n2nc([N+](=O)[O-])c(=NCCc3ccc(C)cc3)n2O)cc1,4100 nM (active)
19,CC(=O)O[C@]1(C(C)=O)CCC2C3CCC4=C/C(=N/OCC(=O)O)CC[C@]4(C)C3CC[C@@]21C (stereo partly specified),inactive

row,SMILES,Potency
1,COc1ccc(CNC(=O)CN2C(=O)COc3ccc(S(=O)(=O)N4CCCCC4)cc32)cc1,inactive
2,CCc1ccccc1NC(=O)CSc1ccsc1[N+](=O)[O-],2310 nM (active)
3,O=C(N/N=C\c1ccc([N+](=O)[O-])s1)C1COc2ccccc2O1 (stereo unspecified),4100 nM (active)
4,COc1cc(/C=C2\SC(=O)N(Cc3ccc(Cl)cc3)C2=O)cc([N+](=O)[O-])c1O,1630 nM (active)
5,O=C(CCCn1cnc([N+](=O)[O-])n1)Nc1cccc(Cl)c1Cl,3650 nM (active)
6,COc1ccc(CCNC(=O)C23CCC(C)(C(=O)C2=O)C3(C)C)cc1OC (stereo unspecified),inactive
7,O=[N+]([O-])c1nn(-c2ccccc2)n(O)c1=NCCc1ccccc1,3260 nM (active)
8,CC(=O)c1ccc(NC(=O)c2ccc([N+](=O)[O-])o2)cc1,818 nM (active)
9,COc1cc(/C=C/c2ccc3cccc(OC)c3n2)c(OC(C)=O)c([N+](=O)[O-])c1,1830 nM (active)
10,O=[N+]([O-])c1cc2cccnc2c2ncccc12,1830 nM (active)
11,O=c1cccc(-c2ccccc2)[nH]1,inactive
12,Cc1ccccc1N1CCN(Cc2ccc([N+](=O)[O-])o2)CC1,1160 nM (active)
13,CN(C(=O)OC(C)(C)C)c1ccc(-c2nc3ccccc3s2)cc1,1830 nM (active)
14,Cc1cc(C(=O)COC(=O)c2cccc(NS(C)(=O)=O)c2)c(C)n1CC1CCCO1 (stereo unspecified),4100 nM (active)
15,Cc1cc(N2CCN(C)CC2)nc2ccc(NC(=S)N3CCN(c4ccc(Cl)cc4)CC3)cc12,1160 nM (active)
16,CC(C)(C)[C@H](N)C(=O)N[C@H]1CCC2C3CC=C4C[C@@H](O)CC[C@]4(C)C3CC[C@@]21C (stereo partly specified),2900 nM (active)
17,COc1ccccc1-n1cc2c([N+](=O)[O-])cc([N+](=O)[O-])cc2n1,1630 nM (active)
18,C[C@@H]1CN([C@H](C)CO)C(=O)c2cc(NC(=O)Nc3ccc4c(c3)OCO4)ccc2O[C@H]1CN(C)Cc1ccncc1,inactive
19,O=C(O)c1cccc(NC(=S)NC(NC(=O)c2ccccc2[N+](=O)[O-])C(Cl)(Cl)Cl)c1 (stereo unspecified),inactive

row,SMILES,Potency
1,CCN(CC)CCCNc1nc2ccccc2c2[nH]c3ccc(OC)cc3c12,183 nM (active)
2,O=C1NCCN1c1ncc([N+](=O)[O-])s1,103 nM (active)
3,CC(Oc1cccnc1[N+](=O)[O-])C(=O)Nc1ccc(F)cc1 (stereo unspecified),5160 nM (active)
4,O=C(Nc1nnc(-c2ccco2)o1)c1ccc([N+](=O)[O-])s1,3650 nM (active)
5,O=[N+]([O-])c1cncn1CCN1CCOCC1,326 nM (active)
6,COc1ccc2nc(C)cc(N/N=C/c3ccc(F)cc3)c2c1,1160 nM (active)
7,Cc1csc(NC(=O)CSc2nc3[nH]c(=O)cc(O)c3s2)n1,1030 nM (active)
8,Cc1onc(-c2ccccc2)c1C(=O)N(Cc1ccccc1)C(C)C,inactive
9,c1ccc(CNc2ncnc3ccccc23)cc1,inactive
10,O=C(NNC(=O)c1cc(-c2ccncc2)nc2ccccc12)c1ccccc1O,inactive
11,COc1cc(/C=C2\SC(=O)N(Cc3ccc(F)cc3)C2=O)cc([N+](=O)[O-])c1O,1830 nM (active)
12,Cc1cc([N+](=O)[O-])nn1Cc1ccc(F)cc1,2900 nM (active)
13,O=C(N=Nc1c(O)[nH]c2ccccc12)c1cccs1,3650 nM (active)
14,Cc1cc(C)cc(NC(=O)Cn2c(=O)oc3cc(S(=O)(=O)N4CCC(C)CC4)ccc32)c1,inactive
15,O=[N+]([O-])c1cccc(COc2ccccc2CN2CCCC2)c1,inactive
16,CC(C)(C)C1C/C(=C/c2ccccn2)C(=O)/C(=C/c2ccccn2)C1 (stereo unspecified),6500 nM (active)
17,CSCCC(NC(=O)c1ccco1)C(=O)OCc1cc([N+](=O)[O-])cc2c1OCOC2 (stereo unspecified),4600 nM (active)
18,COc1cc(/C=C(\NC(=O)c2ccccc2)C(=O)NCCO)c([N+](=O)[O-])cc1OC,inactive

# Reference: PubChem BioAssay AID588397 (National Center for Advancing Translational Sciences (NCATS), 2011)
